This excerpt belongs to a sample that is enriched for hits.
ERK EGF inh: qHTS Assay for Inhibitors of the ERK Signaling Pathway using a Homogeneous Screening Assay; Stimulation with EGF; HEK293-V1b, EGF-stimulated phospho-ERK AlphaScreen; Potency, µM (titrated, usually from 11.5 µM), actives largely listed as inhibitors; 0.41% of 130,000 active; AID 1454, 2008; active means well fitted inhibition curve with a large enough effect; further: nearly all actives have a fitted effect of over 55% in size
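Concentration-response of compounds against EGF-driven ERK phosphorylation in V1b-expressing HEK293 cells; 30 min preincubation, 5 min EGF, AlphaScreen detection; Normalized to DMSO basal and 25 nM EGF.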
Each line names hits and unclear results; the compound was inactive in the other large screens.

COc1ccc(Nc2oc(-c3ccc(OC)cc3)nc2C#N)cc1	none
CC1=NN(c2ccccc2)C(=O)/C1=C/N(C)C	none
COc1ccc(CNc2ncnc3cc(Cl)ccc23)cc1OC	none
CCOc1cc(/C=C2/NC(=O)N(CC(=O)OC)C2=O)ccc1OC	none
O=C(OC1Cc2c(O)cc(O)cc2OC1c1cc(O)c(O)c(O)c1)c1cc(O)c(O)c(O)c1 (centres undefined)	none
COc1ccc2c(c1)O[C@@H](c1ccc3c(c1)OCO3)[C@H](OC(=O)N[C@H]1CCCc3ccccc31)C2=O	none
CNCCCCCCCCSc1nc(C(C)C)ccc1C(=O)c1cccs1	none
COCCNC(=O)c1cnn2c(C(F)F)cc(-c3ccc(C)cc3)nc12	none
OC(c1cc(C(F)(F)F)nc2c(Cl)cc(Cl)cc12)C1CCCCN1 (centres undefined)	none
CC[C@]1(O)C[C@@H]2CN(CCc3c([nH]c4ccccc34)[C@](C(=O)OC)(c3cc4c(cc3OC)N(C=O)[C@H]3[C@@](O)(C(=O)OC)[C@H](C(=O)OC)[C@@]5(CC)C=CCN6CC[C@]43[C@H]65)C2)C1	none
O=S(c1ccccc1)c1ccc2nnnn2n1 (centres undefined)	none
CC1(C)C[C@@H]2C(=O)CCC3O[C@@]3(C)CCC21 (some centres undefined)	none
C/C=C/c1ccc(OC(C)[C@@H](O)c2ccc(O)c(OC)c2)c(OC)c1 (some centres undefined)	none
COc1ccccc1/C=C/C=N\N1CCN(Cc2ccccc2Cl)CC1	ERK EGF inh 17.8µM
N#CCCCS(=O)(=O)c1ccccc1	none
CN=c1scc(-c2ccccc2F)n1/N=C/c1ccc(O)c(O)c1O	ERK EGF inh 28µM
CC1CC[C@]2(CO)CC[C@]3(C)C(=CCC4[C@@]5(C)CCC(O)C(C)(C)C5CC[C@@]43C)C2C1C (some centres undefined)	none
CCOC(=O)C(=O)c1c(C)cc2ccccn12	none
COc1cc(/C=C2/C(=O)c3cccc([N+](=O)[O-])c3C2=O)c(Br)cc1O	ERK EGF inh 28µM
N#Cc1ccc(-c2csc(NC(=O)c3ccc(N4C(=O)CCC4=O)cc3)n2)cc1	none
NNC(=O)c1ccc(COc2cccc3cccnc23)cc1	none
COc1cc(O)c(C(CCN2CCN(c3ccccc3)CC2)c2ccc(N(C)C)cc2)c(OC)c1 (centres undefined)	ERK EGF inh 18µM
O=C(/C=C\Nc1ccc2c(c1)OCO2)c1ccc2c(c1)OCO2	none
COC(=O)N[C@@H](/C=C/c1ccccc1)/C(C(=O)OC)=C(\C)NCc1ccccc1	none
NCCC[C@@H](CC(=O)N[C@@H]1CCNC[C@H]1C(=O)N[C@H](CC(=O)N[C@@H](CCC(=O)O)CC(=O)O)Cc1c[nH]c2ccccc12)NC(=O)C[C@H](Cc1c[nH]c2ccccc12)NC(=O)[C@@H]1CNCC[C@H]1N	none
COC(=O)[C@H](Cc1ccccc1)NC(=O)O[C@@H]1C(=O)c2cc(OC)ccc2O[C@H]1c1cccc(OC)c1	none
O=C(/C=C/c1cccc([N+](=O)[O-])c1)Nc1ccccc1N1CCOCC1	none
CCc1cc2c(c(CC)n1)CCC(=O)N2Cc1ccc(-c2ccccc2-c2nn[nH]n2)cc1	none
O=[N+]([O-])c1ccccc1N/N=C1\CC2CC=CC12 (centres undefined)	ERK EGF inh 13µM
O=C1CCCC2[C@@H]3CCC[N@+]4([O-])CCC[C@H](CN12)C34 (some centres undefined)	none
COc1ccc(NC(=O)CNC(=O)c2ccc([N+](=O)[O-])cc2)cc1	none
CC(C)OCCCNC(=S)NNC(=O)C(c1ccccc1)c1ccccc1	none
CC(=O)O[C@@H]1C(CO[Si](C)(C)C(C)(C)C)=C(Br)C(=O)[C@@H]2O[C@]12C	none
COc1ccccc1N1CCN(/N=C/c2cccc(OC)c2OC)CC1	none
O=C(CN1CCSC1=NCc1ccccc1)c1ccc(Cl)c(Cl)c1	none
CCN(CC)Cc1c(O)ccc2c1O/C(=C\C=C\c1ccccc1)C2=O	none
CC(C)(C)OC(=O)N1CCC[C@H]1C(O)(c1ccccc1)c1ccccc1	none
COc1ccc(/C=N\Nc2ccccc2[N+](=O)[O-])c(C(=O)O)c1OC	none
CN(CCCNC(=O)c1cc2c(Cl)nc3ccccc3c2s1)Cc1ccccc1	ERK EGF inh 25µM
CCOC(=O)C1CCN(S(=O)(=O)c2ccc(C(C)(C)C)cc2)CC1	none
O=C(N/N=C1\CC2CC=CC12)c1ccccc1Cl (centres undefined)	none
C=CCOC(=O)NC(c1ccc(F)c(F)c1)C(C(=O)CCl)C(=O)OC (centres undefined)	none
O=C(Nc1ccccc1)N1CCCC2(CCN(C(=O)c3cc(C(F)(F)F)cc(C(F)(F)F)c3)CC2)C1	none
COc1ccc(C(=O)Oc2cccc(Nc3ncnc4ccccc34)c2)cc1OC	ERK EGF inh 25µM
O=C(O)c1ccc(Nc2ncnc3scc(-c4ccccc4)c23)cc1	none
O=C1C=C(Nc2ccccc2)c2ccccc2C1=O	none
C=CCOC(=O)C1=C(C)Nc2[nH]c(=O)[nH]c(=O)c2C1c1ccccc1 (centres undefined)	none
C=CCC(C)(O)c1ccccc1 (centres undefined)	none
O=C1C(Nc2ccccc2)=C/C(=N/S(=O)(=O)c2cccs2)c2ccccc21	ERK EGF inh 14µM
CN(C)c1ccc(/C=N/NC(=O)c2ccccn2)cc1	none
Nc1c(O)ccc2c1C(=O)c1ccccc1C2=O	ERK EGF inh 28µM
CC1O[C@@H](O[C@H]2C(Oc3cc(O)c4c(c3)OC(c3ccc(O)cc3)CC4=O)OC(CO)C(O)C2O)C(O)C(O)C1O (some centres undefined)	none
COC(=O)c1cc(=O)c(O)c2c(O)c(O)ccc2c1	none
C/C(=C\C[Si](C)(C)C)CC[C@H](O)C1=CCCCC1=O	none
COc1ccc(-c2nc(-c3ccccc3)c(Nc3c(C)cccc3C)o2)cc1	none
O=C(Nc1ccc2cn[nH]c2c1)c1ccccc1F	none
CCN(CC)S(=O)(=O)c1ccc(Cl)c(NC(=O)COC(=O)c2ccc(O)cc2)c1	ERK EGF inh 28µM
CCCCCC(=O)c1ccc(O)cc1O	none
CCOC1=NN(c2ccccc2)C(=O)/C1=C\N(C)C	none
CN1[C@@H]2CC[C@H]1CC(OC(=O)[C@@H](CO)c1ccccc1)C2 (some centres undefined)	none
COc1ccc(-n2c(=O)cnc3cnc(Oc4ccccc4)nc32)cc1	none
Cc1ccnc(NC(c2cccnc2)c2ccc3cccnc3c2O)c1 (centres undefined)	none
CC(C)Oc1ccccc1/C=N/Nc1ccccc1[N+](=O)[O-]	ERK EGF inh 12.6µM
CN(C)c1ccc(N=Nc2ccccc2C(=O)OCC(=O)NCC2CCCCC2)cc1	ERK EGF inh 12.6µM
C=C1C(=O)OC2CC1C(OC(C)=O)CC(C)=CCCC(C)=CCC[C@@]2(C)O (some centres undefined)	none
Cc1onc(-c2ccccc2)c1C(=O)N/N=C/C=C/c1ccccc1	ERK EGF inh 18µM
CC(C)C1/C(=N/O)CC(c2ccccc2)NC1c1ccccc1 (centres undefined)	none
COc1ccc(C(=O)/C=C/Sc2nc3ccccc3o2)cc1	ERK EGF inh 28.2µM
CCCCOc1cc(C[C@@H]2CNC(=O)N2)ccc1OC	none
COc1ccc(C2CC(c3ccc(Br)cc3)=NN2C(=O)CSC2=NCCS2)cc1 (centres undefined)	none
CCN(CC)CCCn1c(-c2ccccc2)nc2c(N3CCOCC3)nc(C)nc21	none
CC1=CC(=O)c2ccccc2C1=O	none
COc1ccc(C(=O)/C=C/c2ccccc2)cc1	none
CN(CCC#N)C(=O)CC(Cc1ccccc1)C1CCOC(C)(C)C1 (centres undefined)	none
O=C1Nc2ccc(Br)cc2/C1=C/C1CC=CCC1 (centres undefined)	none
C(=N\Nc1nc2ccccc2[nH]1)/c1ccccn1	none
COc1ccccc1NS(=O)(=O)c1ccc(N/N=C/c2c(C)nn(-c3ccccc3)c2N2CCCC2)c([N+](=O)[O-])c1	ERK EGF inh 13µM
COc1cccc(/C=N/NC(=O)CNC(=O)COc2ccccc2)c1O	none
